Test [1] deals with Aryl hydrocarbon receptor (Homo sapiens) (UniProt P35869). As to the kind of experiment: qHTS assay to identify small molecule that activate the aryl hydrocarbon receptor (AhR) signaling pathway (AID 743085).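 Note: HG2L7.5c1 human HepG2 liver cells with stably integrated DRE-driven firefly reporter; series mostly up to about 70 µM; nearly all actives have a fitted effect of over 15% in size.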 The method, boiled down:
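HepG2 cells (HG2L7.5c1) stably carrying a firefly luciferase reporter driven by 20 dioxin responsive elements were exposed to compound for 24 h at 37C after a 5 h settling period; luminescence rise (ONE-Glo) indicated activation.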
For orientation: qHTS replaces the single test concentration by a dilution series.

Test [2] is described as follows: qHTS assay to identify small molecule that activate the aryl hydrocarbon receptor (AhR) signaling pathway - cell viability counter screen (AID 743086).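 Note: HepG2 liver cells carrying the AhR DRE luciferase reporter; series mostly up to about 70 µM; nearly all actives have a fitted effect of over 45% in size.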 In a few lines:
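Cytotoxicity counter screen: CellTiter-Fluor signal (30 min, 37 C) in 4000 HepG2 cells/well carrying the DRE-luciferase reporter, following 24 h compound exposure at 37 C.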

Test [3] can be described thus: qHTS assay to identify small molecule antagonists of the peroxisome proliferator-activated receptor gamma (PPARg) signaling pathway - cell viability counter screen (AID 743194). Note: nearly all actives have a fitted effect of over 55% in size. The note with it: Potency: co-treated with 50 nM rosiglitazone. The method, boiled down:
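Viability was measured as CellTiter-Glo luminescence in GeneBLAzer PPARg UAS-bla HEK293H cells. These cells had been exposed 17 h at 37 C to compounds together with rosiglitazone at 50 nM final, with the beta-lactamase readout taken in the same wells.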

Test [4] can be described thus: qHTS assay for small molecule agonists of the antioxidant response element (ARE) signaling pathway (AID 743202; active = well fitted activation curve with a large enough effect in the signal ratio in the repeat runs, not every such curve was filed as active; the % refers to the signal ratio; note: potency is the fitted concentration of half-maximal effect). The method, boiled down: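 After 16 hours of compound treatment at 37 C, HepG2 cells with a stably integrated ARE-driven beta-lactamase reporter were loaded 2 hours at room temperature with LiveBLAzer B/G FRET substrate and fluorescence intensity measured.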

The nature of test [5]: qHTS assay for small molecule activators of the heat shock response signaling pathway (AID 743210; active = well fitted activation curve with a large enough effect in the signal ratio in the repeat runs, with a control signal flat, not every such curve was filed as active; the % refers to the signal ratio; note: series mostly up to about 63 µM). The method, boiled down:
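Compound exposure lasted 5 h at 37 C in HeLa cells carrying a heat-shock-element-driven beta-lactamase reporter. Read-out: fluorescence intensity after 2.5 h room-temperature loading with LiveBLAzer B/G FRET substrate.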

Test [6] is described as follows: qHTS assay to identify small molecule agonists of the peroxisome proliferator-activated receptor delta (PPARd) signaling pathway - cell viability counter screen (AID 743211). Note: nearly all actives have a fitted effect of over 55% in size. The method, boiled down: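 PPARd-bla HEK293H cells (UAS-beta-lactamase reporter) were treated with compounds for 17 h at 37 C. Viability was then read in the same wells by CellTiter-Glo luminescence after 30 min at room temperature.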

For test [7], the target named is Peroxisome proliferator-activated receptor delta (Homo sapiens) (UniProt Q03181). As to the kind of experiment: qHTS assay to identify small molecule agonists of the peroxisome proliferator-activated receptor delta (PPARd) signaling pathway (AID 743212; calls by dose curve). The method, boiled down: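 Beta-lactamase reporter readout: a ratiometric FRET signal from the LiveBLAzer substrate after 2 h at room temperature. Compound exposure at 37 °C in PPARδ-bla HEK293H cells driven by an upstream activator sequence.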

A short description of test [8]: qHTS assay to identify small molecule antagonists of the peroxisome proliferator-activated receptor delta (PPARd) signaling pathway - cell viability counter screen (AID 743213). Note: nearly all actives have a fitted effect of over 50% in size. In a few lines:
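Viability counter-screen, qHTS format: PPARd-bla HEK293H, L165041 300 nM final, 17 h compound exposure at 37 C, CellTiter-Glo luminescence after 30 min RT.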

Test [9] has as its target Peroxisome proliferator-activated receptor delta (Homo sapiens) (UniProt Q03181). The test is described as follows: qHTS assay to identify small molecule antagonists of the peroxisome proliferator-activated receptor delta (PPARd) signaling pathway (AID 743215; active = well fitted inhibition curve with a large enough effect in the signal ratio in the repeat runs, not every such curve was filed as active; the % refers to the signal ratio;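 note: cells stimulated with agonist L165041 at 300 nM final during compound exposure; series mostly up to about 62 µM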). The method, boiled down: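 Cells: HEK293H with a UAS-driven beta-lactamase reporter responsive to PPARd. Compounds were co-added with L165041 (300 nM, final) and incubated 17 h at 37 C before a 2 h room-temperature FRET substrate step and fluorescence reading.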

The target of test [10] is Bile acid receptor (Homo sapiens) (UniProt Q96RI1). As to the kind of experiment: qHTS assay to identify small molecule antagonists of the farnesoid-X-receptor (FXR) signaling pathway (AID 743217; active = well fitted inhibition curve with a large enough effect in the signal ratio in the repeat runs, not every such curve was filed as active; the % refers to the signal ratio). In a few lines: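 Cells carrying a UAS-driven beta-lactamase reporter (GeneBLAzer FXR-UAS-bla HEK 293T) were plated and rested 5 h at 37 °C. Compounds in DMSO were added alongside chenodeoxycholic acid agonist at 50 uM final and left 16 h at 37 °C before FRET substrate readout.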

A short description of test [11]: qHTS assay to identify small molecule agonists of the farnesoid-X-receptor (FXR) signaling pathway - cell viability counter screen (AID 743218). Note: nearly all actives have a fitted effect of over 45% in size. In a few lines:
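Cells were seeded, left 5 h at 37 C and 5% CO2, then dosed with compound in DMSO for 16 h. After the beta-lactamase FRET read, CellTiter-Glo was added and luminescence measured 30 min later.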

For test [12], the target named is Bile acid receptor (Homo sapiens) (UniProt Q96RI1). The test is described as follows: qHTS assay to identify small molecule agonists of the farnesoid-X-receptor (FXR) signaling pathway (AID 743220; active = well fitted activation curve with a large enough effect in the signal ratio in the repeat runs, not every such curve was filed as active; the % refers to the signal ratio). The method, boiled down: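 FXR-UAS-bla HEK 293T cells carrying a UAS-driven beta-lactamase reporter were plated for 5 h at 37C/5% CO2, then exposed to DMSO-dissolved Tox21 10K compounds for 16 h at 37C. A LiveBLAzer B/G FRET substrate was loaded for 2 h at room temperature before fluorescence reading.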

Test [13] is described as follows: qHTS assay to identify small molecule antagonists of the farnesoid-X-receptor (FXR) signaling pathway - cell viability counter screen (AID 743221; active = well fitted cell-killing curve with a large enough effect in the repeat runs, not every such curve was filed as active; note: nearly all actives have a fitted effect of over 50% in size). The method, boiled down: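 FXR-UAS-bla HEK 293T cells were treated with test compounds plus chenodeoxycholic acid (50 uM final) for 16 h at 37 C. Cell viability in the same wells was then read as CellTiter-Glo luminescence after 30 min at room temperature.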

The target in test [14] is Vitamin D3 receptor (Homo sapiens) (UniProt P11473). The test is described as follows: qHTS assay to identify small molecule agonists of the vitamin D receptor (VDR) signaling pathway (AID 743222; calls by dose curve). In a few lines: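 Cells carrying a VDR-driven beta-lactamase reporter are seeded at 2,000 per well and rested 4 h. Compounds in DMSO are added for 16 h at 37C, and FRET substrate fluorescence is measured after 2 h at room temperature.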

Test [15] can be described thus: qHTS assay to identify small molecule agonists of the vitamin D receptor (VDR) signaling pathway - cell viability counter screen (AID 743224). Note: series mostly up to about 63 µM; nearly all actives have a fitted effect of over 50% in size. The method, boiled down:
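Cells: VDR-bla, 2,000/well, settled 4 h. Treatment: compounds in DMSO, 16 h, 37C/5% CO2. Readout: CellTiter-Glo luminescence after 30 min RT.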

The target in test [16] is Peroxisome proliferator-activated receptor gamma (Homo sapiens) (UniProt P37231). The test is described as follows: qHTS assay to identify small molecule agonists of the peroxisome proliferator-activated receptor gamma (PPARg) signaling pathway (AID 743094; active = well fitted activation curve with a large enough effect in the signal ratio in the repeat runs, not every such curve was filed as active; the % refers to the signal ratio). The method, boiled down: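 Cells from the PPARg UAS-bla HEK293H line are plated and incubated 5 h at 37C. Compounds in DMSO are pinned in and left 17 h at 37C. LiveBLAzer B/G substrate is then added for 1 h at room temperature before fluorescence is measured.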

Test [17] has the same target. As to the kind of experiment: qHTS assay to identify small molecule antagonists of the peroxisome proliferator-activated receptor gamma (PPARg) signaling pathway (AID 743191; calls by dose curve; note: series mostly up to about 63 µM; nearly all actives have a fitted effect of over 30% in size). The method, boiled down:
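Beta-lactamase reporter under UAS control in HEK293H PPARg-bla cells; compound treatment 17 h at 37C. Read-out: fluorescence intensity after 1 h room-temperature incubation with LiveBLAzer B/G FRET substrate.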

Test [18] in a line: qHTS assay for small molecule agonists of the antioxidant response element (ARE) signaling pathway - cell viability counter screen (AID 743203; calls by dose curve; note: nearly all actives have a fitted effect of over 55% in size). In a few lines: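 Cytotoxicity was tested in parallel with the ARE reporter screen. ARE-bla HepG2 cells were exposed to compounds for 16 hrs, and viability was taken from CellTiter-Glo luminescence.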
A short description of test [19]: qHTS assay for small molecule activators of the heat shock response signaling pathway - cell viability counter screen (AID 743209). Note: nearly all actives have a fitted effect of over 50% in size. In a few lines: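 Cytotoxicity counter screen run in parallel with the HSE beta-lactamase reporter, using the same wells. HeLa HSE-bla cells received compound for 5 h at 37 C; ATP-based CellTiter-Glo luminescence was measured after 30 min at room temperature.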

For test [20], the target named is Vitamin D3 receptor (Homo sapiens) (UniProt P11473). As to the kind of experiment: qHTS assay to identify small molecule antagonists of the vitamin D receptor (VDR) signaling pathway (AID 743223; active = well fitted inhibition curve with a large enough effect in the signal ratio in the repeat runs, not every such curve was filed as active; the % refers to the signal ratio). The method, boiled down: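 VDR-bla cells were plated, incubated 4 h at 37C, then given compound and 1alpha,25-dihydroxyvitamin D3 (3 nM final). After 16 h at 37C, LiveBLAzer B/G FRET substrate was added for 2 h at room temperature and fluorescence read.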

Molecules are shown by their SMILES. Records with an inconclusive call do not appear. Unmarked numbers belong to inactive results. Active and inactive are the calls of the source. Unless noted, calls come from the whole dose curve; as a rule, active = well fitted curve in the direction sought with a large enough effect in the repeat runs; inconclusive = weak or mixed curves; inactive = no such curve, though single readings can be large; an effect the other way counts as inactive or inconclusive.
% is set by controls: 0 for no effect and ±100 for the full control effect.

Sequence of Bile acid receptor (Homo sapiens) (Q96RI1 whole entry, looked up): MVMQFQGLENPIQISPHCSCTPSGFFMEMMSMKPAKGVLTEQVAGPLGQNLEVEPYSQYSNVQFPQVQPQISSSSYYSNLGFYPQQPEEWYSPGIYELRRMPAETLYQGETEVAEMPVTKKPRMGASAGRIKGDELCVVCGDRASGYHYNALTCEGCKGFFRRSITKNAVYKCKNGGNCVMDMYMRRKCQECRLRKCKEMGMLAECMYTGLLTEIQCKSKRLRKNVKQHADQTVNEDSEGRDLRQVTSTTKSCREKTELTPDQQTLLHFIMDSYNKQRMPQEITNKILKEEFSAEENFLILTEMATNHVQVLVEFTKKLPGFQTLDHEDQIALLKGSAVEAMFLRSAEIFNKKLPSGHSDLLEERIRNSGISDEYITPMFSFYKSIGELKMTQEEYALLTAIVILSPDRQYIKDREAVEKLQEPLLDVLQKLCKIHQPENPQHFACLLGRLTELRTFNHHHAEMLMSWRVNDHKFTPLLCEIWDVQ
Sequence of Peroxisome proliferator-activated receptor gamma (Homo sapiens) (P37231 whole entry, looked up): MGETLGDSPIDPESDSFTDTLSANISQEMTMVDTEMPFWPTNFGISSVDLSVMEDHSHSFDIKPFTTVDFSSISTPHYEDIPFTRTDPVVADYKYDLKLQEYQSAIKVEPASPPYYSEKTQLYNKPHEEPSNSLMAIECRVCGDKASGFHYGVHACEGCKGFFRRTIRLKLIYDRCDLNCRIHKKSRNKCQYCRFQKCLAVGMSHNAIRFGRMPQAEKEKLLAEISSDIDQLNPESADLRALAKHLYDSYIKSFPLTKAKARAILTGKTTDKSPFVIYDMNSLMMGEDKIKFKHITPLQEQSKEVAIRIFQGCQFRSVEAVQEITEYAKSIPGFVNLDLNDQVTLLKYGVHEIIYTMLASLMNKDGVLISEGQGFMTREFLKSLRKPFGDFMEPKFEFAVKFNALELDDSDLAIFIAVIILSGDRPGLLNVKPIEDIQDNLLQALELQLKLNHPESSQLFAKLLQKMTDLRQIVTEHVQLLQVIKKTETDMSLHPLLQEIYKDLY
Sequence of Aryl hydrocarbon receptor (Homo sapiens) (P35869 whole entry, looked up): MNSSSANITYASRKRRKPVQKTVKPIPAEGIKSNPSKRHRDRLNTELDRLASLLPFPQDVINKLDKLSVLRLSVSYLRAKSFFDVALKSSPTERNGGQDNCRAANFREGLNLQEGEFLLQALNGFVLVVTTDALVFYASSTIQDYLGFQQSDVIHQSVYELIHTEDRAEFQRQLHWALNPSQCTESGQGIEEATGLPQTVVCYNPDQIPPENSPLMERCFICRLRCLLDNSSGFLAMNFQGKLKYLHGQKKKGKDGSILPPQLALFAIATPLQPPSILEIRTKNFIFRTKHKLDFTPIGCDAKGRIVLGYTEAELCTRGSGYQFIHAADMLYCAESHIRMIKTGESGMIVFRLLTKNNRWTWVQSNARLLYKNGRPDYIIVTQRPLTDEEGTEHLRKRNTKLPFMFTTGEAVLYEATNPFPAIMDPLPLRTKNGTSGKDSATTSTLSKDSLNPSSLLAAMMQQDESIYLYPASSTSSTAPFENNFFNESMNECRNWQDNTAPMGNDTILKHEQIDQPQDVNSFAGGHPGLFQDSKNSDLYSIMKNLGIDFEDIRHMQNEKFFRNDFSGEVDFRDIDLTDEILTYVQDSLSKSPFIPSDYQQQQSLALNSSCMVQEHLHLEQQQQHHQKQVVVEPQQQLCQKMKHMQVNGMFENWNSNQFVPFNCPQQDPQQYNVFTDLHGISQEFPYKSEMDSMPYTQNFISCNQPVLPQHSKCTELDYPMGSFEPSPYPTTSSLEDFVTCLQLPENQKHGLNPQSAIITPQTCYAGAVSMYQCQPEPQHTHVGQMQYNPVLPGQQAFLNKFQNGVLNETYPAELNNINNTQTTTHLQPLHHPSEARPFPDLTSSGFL
Sequence of Peroxisome proliferator-activated receptor delta (Homo sapiens) (Q03181 whole entry, looked up): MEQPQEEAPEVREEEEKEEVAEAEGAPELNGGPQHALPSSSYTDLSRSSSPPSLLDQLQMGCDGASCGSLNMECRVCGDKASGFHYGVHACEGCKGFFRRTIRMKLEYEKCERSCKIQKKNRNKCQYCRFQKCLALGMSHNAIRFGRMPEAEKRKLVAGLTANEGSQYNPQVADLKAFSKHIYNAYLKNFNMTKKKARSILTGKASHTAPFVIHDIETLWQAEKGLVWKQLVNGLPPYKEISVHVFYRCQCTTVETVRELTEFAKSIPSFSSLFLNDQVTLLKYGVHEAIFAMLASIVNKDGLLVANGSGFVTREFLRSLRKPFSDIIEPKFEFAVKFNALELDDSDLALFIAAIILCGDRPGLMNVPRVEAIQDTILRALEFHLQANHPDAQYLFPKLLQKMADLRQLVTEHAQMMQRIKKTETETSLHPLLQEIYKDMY
Sequence of Vitamin D3 receptor (Homo sapiens) (P11473 whole entry, looked up): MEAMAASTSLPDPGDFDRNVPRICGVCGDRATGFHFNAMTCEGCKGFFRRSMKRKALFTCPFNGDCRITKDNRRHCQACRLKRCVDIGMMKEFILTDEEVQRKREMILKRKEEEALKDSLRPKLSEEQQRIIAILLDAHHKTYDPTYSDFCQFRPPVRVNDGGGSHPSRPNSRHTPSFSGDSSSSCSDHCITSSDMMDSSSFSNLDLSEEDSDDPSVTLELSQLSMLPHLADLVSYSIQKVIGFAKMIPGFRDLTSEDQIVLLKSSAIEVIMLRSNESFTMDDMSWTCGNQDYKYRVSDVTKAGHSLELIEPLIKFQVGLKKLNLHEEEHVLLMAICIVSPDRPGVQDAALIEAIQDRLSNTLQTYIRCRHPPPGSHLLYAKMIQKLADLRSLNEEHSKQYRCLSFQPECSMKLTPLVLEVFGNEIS

Regarding `O=C(Cl)/C=C/C(=O)Cl`, the Potency result in test [1], in [2], in test [3], in [5], in test [6] and in test [8] was “inactive” throughout. Also, the Potency entry in [9], in test [11], in test [13] and in [15] was “inactive” in each case. Besides, the Potency in test [4] was 22 µM (active). The outcome in test [7], in [10], in test [12] and in test [14] was inactive.

For `CC(C)(C)NC[C@H](O)c1ccc(O)cc1Cl`, the Potency entry in [2], in test [17], in [3], in [4], in test [18] and in test [19] was “inactive” in each case. In addition, the Potency result in [5], in test [6], in test [8], in test [11], in [13] and in test [15] was “inactive” in each case. The compound was called inactive in test [16], in test [7], in test [10], in [12], in test [14] and in test [20].

In the case of `C#CC(C)(C)O`, the Potency entry in test [1], in [2], in [3], in test [4], in [18] and in test [19] was “inactive” in each case. In addition, the Potency entry in [5], in test [6], in [8], in test [9], in [11] and in [13] was “inactive” throughout. Also, the Potency entry in test [15] is “inactive”. Besides, the call in test [7], in test [10], in [12], in [14] and in [20] was inactive.

Take `CN1C(=O)COc2c(C(=O)NC3CN4CCC3CC4)cc(Cl)cc21` (configuration not stated): the Potency entry in test [1], in [2], in test [3], in test [5], in test [6] and in [8] was “inactive” throughout. Besides, the Potency entry in test [9], in [11] and in [13] was “inactive” each time. The compound was called inactive in test [7], in test [14] and in test [20].

As for `CCCC(C)C1(CC)C(=O)N=C(S)NC1=O` (configuration not stated), the Potency entry in test [1], in [2], in [3], in test [4], in test [19] and in test [5] was “inactive” each time. Further, the Potency entry in test [6], in test [8], in test [11], in [13] and in test [15] was “inactive” throughout. Further, the outcome in test [14] and in test [20] was inactive.

Take `N#CN=C1SCCN1Cc1ccc(Cl)nc1`: the Potency result in [1], in [17], in [4], in test [18], in test [19] and in [5] was “inactive” each time. The Potency entry in test [6], in test [8], in [9], in [11], in test [13] and in [15] was “inactive” throughout. For the same compound, the call in test [16] and in [7] was inactive.

As for `O=C(NC(O)C(Cl)(Cl)Cl)NC(O)C(Cl)(Cl)Cl` (configuration not stated), the Potency result in test [1], in test [2], in test [3], in test [4], in test [18] and in test [19] was “inactive” each time. Moreover, the Potency entry in test [5], in test [6], in test [8], in test [11], in test [13] and in [15] was “inactive” in each case. The outcome in test [14] and in test [20] was inactive.

`CCN[C@@H](C)Cc1ccccc1`: the Potency result in [1], in [2], in test [18], in test [5], in [6] and in test [8] was “inactive” in each case. Also, the Potency result in test [11], in test [13] and in [15] was “inactive” in each case. Further, the result in [16], in test [7], in test [10], in [12], in test [14] and in test [20] was inactive.

With `Brc1c(Br)c(Br)c(Br)c(Br)c1Br`, the activation in test [1] was -0.623% [at 8.47 µM]; in test [4], -11.1% [at 8.36 µM]; in test [5] it was -1.19% [at 5.95 µM]; in [7], 3.14% [at 5.95 µM]. Further, the viability change, negative = cytotoxic in test [2] is 2.59% [at 8.47 µM]; in test [18] it was -9.94% [at 8.36 µM]; in test [8], -8.99% [at 6.26 µM]; in [11] it was 26.7% [at 5.95 µM]. Further, the activity change, negative = cytotoxicity in test [3] is -21% [at 5.95 µM, co-treated with 50 nM rosiglitazone]; in test [19] it was -1.06% [at 5.95 µM]; in [6], 3.57% [at 5.95 µM]; in [13], -6% [at 5.95 µM]. Further, the ratio activity, negative = inhibition in test [9] was -21.8% [at 6.26 µM].

The record behind these values is PubChem BioAssay (Tox21).
